Source: PubChem BioAssay (EPA / NIEHS)
Results filed as inconclusive are left out. Activity calls are given as the source filed them. How the source made its calls, unless noted: active means hit-call score of the fitted dose curve at least 0.9, where 1 is the maximum; inactive means score below 0.9.

Columns and labels:
[1] = biological target: Retinoic acid receptor RXR-alpha (Homo sapiens) (UniProt P19793); test: OT_NURR1_NURR1RXRa_1440: Odyssey Thera (OT) 24-hour HEK293T Protein Complementation Assay for Nurr1/retinoid X receptor (RXR) (AID 2283386; active means hit-call score of the fitted dose curve at least 0.9, where 1 is the maximum)
Outline: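 Cell-based binding reporter: HEK293T cells, 24 h exposure, fluorescence-detected fragment complementation, DMSO as baseline.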

[2] = CEETOX_H295R_11DCORT: CeeTox H295R High-throughput Steroidogenesis Assay for 11-Deoxycortisol (11DCORT) (AID 2283432); settings: actives raise or lower the signal;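 on AC50: 11-deoxycortisol secreted into the medium measured by LC-MS/MS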
Outline: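 H295R cells; 10 uM forskolin prestim 48 h; compound in 0.1% DMSO 48 h; media extracted with MTBE; 11-deoxycortisol by LC-MS/MS, 7-point standard curve; gain/loss vs DMSO baseline; viability by MTT in same wells.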

[3] = CEETOX_H295R_OHPREG: CeeTox H295R High-throughput Steroidogenesis Assay for OH-Pregnenolone (OHPREG) (AID 2283434); settings: actives raise or lower the signal
Outline: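 Secreted 17alpha-hydroxypregnenolone measured by HPLC-MS/MS after liquid-liquid extraction. Human adrenal H295R cells received 48 h forskolin (10 uM) stimulation before 48 h chemical exposure at 0.1% final DMSO; MTT viability in same wells; bidirectional fit against DMSO.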

[4] = CEETOX_H295R_OHPROG: CeeTox H295R High-throughput Steroidogenesis Assay for OH-Progesterone (OHPROG) (AID 2283435); settings: actives raise or lower the signal;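 on AC50: 17alpha-hydroxyprogesterone secreted into medium measured by HPLC-MS/MS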
Outline: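 Human adrenocortical H295R cells, passage 10 or lower, were treated with chemical for 48 h after forskolin priming, and hormone output in the medium was quantified by LC-MS/MS.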

[5] = CEETOX_H295R_CORTIC: CeeTox H295R High-throughput Steroidogenesis Assay for Corticosterone (CORTIC) (AID 2283437); settings: actives raise or lower the signal
Outline: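 Medium corticosterone was quantified by tandem mass spectrometry following 48 hours of chemical exposure (0.1% DMSO) in human H295R cells previously stimulated 48 hours with 10 uM forskolin. Viability checked by MTT; chemicals diluted and retested when viability fell below 70%.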

[6] = CEETOX_H295R_CORTISOL: CeeTox H295R High-throughput Steroidogenesis Assay for Cortisol (AID 2283438); settings: actives raise or lower the signal;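 further: cortisol secreted into medium quantified by LC-MS/MS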
Outline: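 Steroidogenesis in H295R, per modified OECD 456: 48 h forskolin (10 uM), then 48 h exposure, 0.1% DMSO. Cortisol by extraction and tandem MS; viability by MTT (570/650 nm); cytotoxic chemicals diluted and re-tested.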

[7] = CEETOX_H295R_DOC: CeeTox H295R High-throughput Steroidogenesis Assay for DOC (AID 2283439); settings: actives raise or lower the signal
Outline: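 H295R, fsk 10 uM ×48 h pre, cmpd ×48 h (0.1% DMSO). Media → MTBE extr. → LC-MS/MS, DOC. Bidirectional fit vs DMSO; MTT viability same wells, re-test diluted if <70%.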

[8] = CEETOX_H295R_PROG: CeeTox H295R High-throughput Steroidogenesis Assay for Progesterone (PROG) (AID 2283442); settings: actives raise or lower the signal;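 further: human H295R adrenal cells primed with 10 µM forskolin before dosing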
Outline: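 Adrenal H295R line, forskolin-stimulated (10 uM, 48 h) before dosing. 48 h exposure, 0.1% DMSO vehicle. Secreted progesterone by reverse-phase HPLC with ESI+ MS/MS quantification; DMSO-normalised bidirectional curve fit.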

[9] = read-out: Tumor necrosis factor receptor superfamily member 6 (Homo sapiens) (UniProt P25445); test: LTEA_HepaRG_FAS: Life Technologies and Expression Analysis (LTEA) Assay for Fas cell surface death receptor (FAS) using HepaRG (AID 2283447); settings: mRNA level, 48 h; actives raise or lower the signal
Outline: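 FAS transcript level was measured by TaqMan qRT-PCR against three housekeeping genes after 48 h chemical exposure. Cells were HepaRG, 0.5% DMSO vehicle, with a top concentration of 100 uM and half-log dilutions over eight points, in duplicate.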

[10] = read-out: Fatty acid synthase (Homo sapiens) (UniProt P49327); test: LTEA_HepaRG_FASN: Life Technologies and Expression Analysis (LTEA) Assay for Fatty Acid Synthase (FASN) using HepaRG (AID 2283448); settings: mRNA level, 48 h; actives raise or lower the signal;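 on AC50: differentiated human HepaRG liver cells in serum-free induction medium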
Outline: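 In human HepaRG cultures, 48 h chemical exposure (up to 100 uM, 0.5% DMSO) preceded TaqMan qRT-PCR of FASN.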

[11] = read-out: Cyclin D2 (CCND2), CCND2 (gene 894); test: LTEA_HepaRG_CCND2: Life Technologies and Expression Analysis (LTEA) Assay for Cyclin D2 (CCND2) using HepaRG (AID 2283449); settings: mRNA level, 48 h; actives raise or lower the signal
Outline: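 CCND2 transcript levels, quantified by qRT-PCR and normalised to three housekeeping genes, were fitted bidirectionally against 0.5% DMSO. HepaRG cultures were dosed 48 h in duplicate with an 8-point half-log series up to 100 uM.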

[12] = read-out: Cyclin Dependent Kinase Inhibitor 1A (CDKN1A), CDKN1A (gene 1026); test: LTEA_HepaRG_CDKN1A: Life Technologies and Expression Analysis (LTEA) Assay for Cyclin Dependent Kinase Inhibitor 1A (CDKN1A) using HepaRG (AID 2283450); settings: mRNA level, 48 h; actives raise or lower the signal
Outline: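 Cryopreserved HepaRG cells were plated and cultured 48 h, then switched to serum-free induction medium. Chemicals (eight half-log concentrations, top 100 uM, 0.5% DMSO) were applied for 48 h. Lysates underwent qRT-PCR for CDKN1A with housekeeping normalization.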

[13] = read-out: Cyclin D1 (CCND1), CCND1 (gene 595); test: LTEA_HepaRG_CCND1: Life Technologies and Expression Analysis (LTEA) Assay for Cyclin D1 (CCND1) using HepaRG (AID 2283451); settings: mRNA level, 48 h; actives raise or lower the signal
Outline: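 Human liver HepaRG line; 48 h dosing, 8 conc. ≤100 uM, 0.5% DMSO; TaqMan qRT-PCR mRNA, 3 housekeeping genes; bidirectional curve fit vs DMSO.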

[14] = read-out: catalase (CAT), CAT (gene 847); test: LTEA_HepaRG_CAT: Life Technologies and Expression Analysis (LTEA) Assay for catalase (CAT) using HepaRG (AID 2283452); settings: mRNA level, 48 h; actives raise or lower the signal
Outline: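 Expression of CAT was quantified by TaqMan qRT-PCR with ACTB/GAPDH/POLR2A normalization after 48 h chemical exposure of HepaRG. Eight-point half-log series, top 100 uM, in 0.5% DMSO; gain or loss fitted against vehicle.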

[15] = read-out: flavin-containing dimethylaniline monooxygenases 3 (FMO3), FMO3 (gene 2328); test: LTEA_HepaRG_FMO3: Life Technologies and Expression Analysis (LTEA) Assay for flavin-containing dimethylaniline monooxygenases 3 (FMO3) using HepaRG (AID 2283453); settings: mRNA level, 48 h; actives raise or lower the signal;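 on AC50: differentiated human HepaRG liver cells in serum-free induction medium; FMO3 transcript by TaqMan qRT-PCR normalized to ACTB GAPDH and POLR2A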
Outline: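 Eight-point concentration-response in serum-free HepaRG cultures (top 100 uM, 0.5% DMSO, 48 h). Read-out: FMO3 mRNA level normalized to three endogenous control genes, fitted bidirectionally versus vehicle.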

[16] = biological target: Peroxisome proliferator-activated receptor gamma (Homo sapiens) (UniProt P37231); test: OT_PPARg_PPARgSRC1_0480: Odyssey Thera (OT) 8-hour Protein-Complementation Assay for Peroxisome Proliferator-activated Receptor Gamma / SRC-1 Co-activator (AID 2283387; active means hit-call score of the fitted dose curve at least 0.9, where 1 is the maximum;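 further: nuclear to cytoplasmic split Venus YFP fluorescence ratio reporting PPARg SRC-1 interaction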)
Outline: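 Read-out: 488 nm N/C fluorescence ratio from complemented Venus YFP fragments, ≥350 cells per image, gain-of-signal fitted against DMSO baseline. Fusions of PPARg/SRC-1 with IFP1/IFP2 expressed transiently in HEK293T; compounds applied 8 h.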

[17] = biological target: Peroxisome proliferator-activated receptor gamma (Homo sapiens) (UniProt P37231); test: OT_PPARg_PPARgSRC1_1440: Odyssey Thera (OT) 24-hour Protein-Complementation Assay for Peroxisome Proliferator-activated Receptor Gamma/ SRC-1 Co-activator (AID 2283388; active means hit-call score of the fitted dose curve at least 0.9, where 1 is the maximum;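 further: nuclear to cytoplasmic ratio of reconstituted Venus YFP fluorescence in fixed imaged cells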)
Outline: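 Transient HEK293T, YFP fragments 1-158/159-239 (mutant IFP1/IFP2) fused to PPARg/SRC-1; 24 h dosing; fix 4% formaldehyde, Draq5; Opera imaging 488/635 nm; N/C ratio, gain vs DMSO.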

[18] = CEETOX_H295R_ESTRADIOL: CeeTox H295R High-throughput Steroidogenesis Assay for Estradiol (AID 2283440); settings: actives raise or lower the signal;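 further: estradiol secreted into medium quantified by LC-MS/MS after dansyl derivatisation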
Outline: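 Following OECD 456 with minor changes, H295R cells received 10 uM forskolin for 48 h and then test chemical for 48 h. Hormone output was read by HPLC-MS/MS, with cytotoxic concentrations diluted until MTT viability reached ≥70%.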

[19] = CEETOX_H295R_ESTRONE: CeeTox H295R High-throughput Steroidogenesis Assay for Estrone (AID 2283441); settings: actives raise or lower the signal;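 further: estrone secreted into medium measured by LC-MS/MS after dansyl derivatization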
Outline: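 Forskolin-stimulated H295R cells are treated 48 h with chemical, and estrone in the medium is measured by LC-MS/MS. Activity is fitted in both directions relative to DMSO controls, with chemicals diluted until MTT viability reaches at least 70%.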

Measured: AC50

Sequence of Peroxisome proliferator-activated receptor gamma (Homo sapiens) (P37231 whole entry, looked up, the tested form may be a part): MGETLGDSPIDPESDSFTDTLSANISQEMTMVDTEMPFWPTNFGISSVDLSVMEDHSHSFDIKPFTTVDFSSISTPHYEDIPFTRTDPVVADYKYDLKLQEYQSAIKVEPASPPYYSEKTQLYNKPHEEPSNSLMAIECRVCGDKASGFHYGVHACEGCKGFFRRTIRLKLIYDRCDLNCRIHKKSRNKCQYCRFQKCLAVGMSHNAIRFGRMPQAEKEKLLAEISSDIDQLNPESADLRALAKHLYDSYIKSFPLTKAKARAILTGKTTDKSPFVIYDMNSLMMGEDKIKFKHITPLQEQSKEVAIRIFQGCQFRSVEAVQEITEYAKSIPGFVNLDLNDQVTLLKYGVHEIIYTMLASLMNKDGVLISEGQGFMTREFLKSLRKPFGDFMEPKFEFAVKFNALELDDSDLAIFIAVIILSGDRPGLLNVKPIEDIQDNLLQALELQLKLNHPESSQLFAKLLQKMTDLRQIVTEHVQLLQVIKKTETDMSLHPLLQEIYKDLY
Sequence of Fatty acid synthase (Homo sapiens) (P49327 whole entry, looked up): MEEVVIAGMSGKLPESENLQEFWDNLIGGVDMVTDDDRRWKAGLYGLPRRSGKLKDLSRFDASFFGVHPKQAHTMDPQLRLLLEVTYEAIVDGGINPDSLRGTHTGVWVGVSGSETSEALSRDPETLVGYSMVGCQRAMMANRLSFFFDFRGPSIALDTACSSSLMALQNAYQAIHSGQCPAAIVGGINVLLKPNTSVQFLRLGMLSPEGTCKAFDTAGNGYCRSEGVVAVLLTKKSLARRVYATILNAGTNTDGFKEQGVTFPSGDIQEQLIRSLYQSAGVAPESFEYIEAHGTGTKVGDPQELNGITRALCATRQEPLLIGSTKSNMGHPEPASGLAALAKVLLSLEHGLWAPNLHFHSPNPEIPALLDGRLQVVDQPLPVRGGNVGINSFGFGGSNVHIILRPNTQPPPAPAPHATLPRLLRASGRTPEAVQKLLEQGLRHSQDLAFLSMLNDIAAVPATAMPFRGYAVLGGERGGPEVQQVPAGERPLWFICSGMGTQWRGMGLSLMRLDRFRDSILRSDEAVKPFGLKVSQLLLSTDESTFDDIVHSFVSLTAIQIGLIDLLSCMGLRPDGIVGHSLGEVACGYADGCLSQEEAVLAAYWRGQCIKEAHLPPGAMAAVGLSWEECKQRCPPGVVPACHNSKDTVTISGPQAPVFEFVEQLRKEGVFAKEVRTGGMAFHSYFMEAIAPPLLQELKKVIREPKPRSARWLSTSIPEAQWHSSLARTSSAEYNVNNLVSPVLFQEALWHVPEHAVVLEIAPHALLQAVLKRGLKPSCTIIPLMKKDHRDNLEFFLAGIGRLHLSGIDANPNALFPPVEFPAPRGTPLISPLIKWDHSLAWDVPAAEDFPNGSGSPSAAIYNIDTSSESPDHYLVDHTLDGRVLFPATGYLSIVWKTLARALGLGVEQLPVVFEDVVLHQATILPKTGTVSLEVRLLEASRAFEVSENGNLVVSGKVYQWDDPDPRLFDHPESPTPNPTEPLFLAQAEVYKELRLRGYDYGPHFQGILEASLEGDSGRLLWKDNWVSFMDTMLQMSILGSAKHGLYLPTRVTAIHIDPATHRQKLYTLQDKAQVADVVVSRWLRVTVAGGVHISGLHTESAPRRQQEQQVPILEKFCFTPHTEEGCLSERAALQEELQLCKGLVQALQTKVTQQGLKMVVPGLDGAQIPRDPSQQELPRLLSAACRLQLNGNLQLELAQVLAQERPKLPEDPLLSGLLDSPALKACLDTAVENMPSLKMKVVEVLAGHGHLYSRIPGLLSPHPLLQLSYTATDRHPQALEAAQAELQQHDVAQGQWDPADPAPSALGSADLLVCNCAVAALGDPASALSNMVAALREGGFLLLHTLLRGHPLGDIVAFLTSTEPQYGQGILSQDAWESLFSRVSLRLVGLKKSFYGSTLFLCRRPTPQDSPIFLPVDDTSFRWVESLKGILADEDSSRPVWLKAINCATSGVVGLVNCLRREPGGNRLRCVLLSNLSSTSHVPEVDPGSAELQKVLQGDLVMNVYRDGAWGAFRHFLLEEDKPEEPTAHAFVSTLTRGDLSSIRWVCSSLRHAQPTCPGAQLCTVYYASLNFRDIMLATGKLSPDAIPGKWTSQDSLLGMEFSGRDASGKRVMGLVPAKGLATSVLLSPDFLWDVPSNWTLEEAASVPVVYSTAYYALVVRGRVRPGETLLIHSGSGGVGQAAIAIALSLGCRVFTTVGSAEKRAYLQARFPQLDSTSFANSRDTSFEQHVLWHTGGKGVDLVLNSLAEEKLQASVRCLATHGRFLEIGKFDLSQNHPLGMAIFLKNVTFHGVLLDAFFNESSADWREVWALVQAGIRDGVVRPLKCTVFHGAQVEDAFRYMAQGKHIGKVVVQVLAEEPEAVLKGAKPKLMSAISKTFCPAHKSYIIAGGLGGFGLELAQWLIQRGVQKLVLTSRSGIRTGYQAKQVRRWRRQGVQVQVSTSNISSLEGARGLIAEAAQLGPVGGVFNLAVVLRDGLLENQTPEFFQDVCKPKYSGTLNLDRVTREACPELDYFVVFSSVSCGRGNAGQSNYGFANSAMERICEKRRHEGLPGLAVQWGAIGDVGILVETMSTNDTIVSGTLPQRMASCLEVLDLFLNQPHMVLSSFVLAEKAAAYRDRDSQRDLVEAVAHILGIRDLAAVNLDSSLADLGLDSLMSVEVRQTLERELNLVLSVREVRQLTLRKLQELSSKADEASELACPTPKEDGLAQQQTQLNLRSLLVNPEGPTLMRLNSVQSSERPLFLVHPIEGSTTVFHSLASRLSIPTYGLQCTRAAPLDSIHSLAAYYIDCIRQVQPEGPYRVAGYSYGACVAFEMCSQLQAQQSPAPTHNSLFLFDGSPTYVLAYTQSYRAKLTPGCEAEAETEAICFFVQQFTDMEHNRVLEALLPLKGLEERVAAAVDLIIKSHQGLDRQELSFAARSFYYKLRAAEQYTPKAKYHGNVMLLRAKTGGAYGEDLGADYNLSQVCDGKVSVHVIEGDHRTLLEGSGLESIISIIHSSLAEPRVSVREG
Sequence of Retinoic acid receptor RXR-alpha (Homo sapiens) (P19793 whole entry, looked up, the tested form may be a part): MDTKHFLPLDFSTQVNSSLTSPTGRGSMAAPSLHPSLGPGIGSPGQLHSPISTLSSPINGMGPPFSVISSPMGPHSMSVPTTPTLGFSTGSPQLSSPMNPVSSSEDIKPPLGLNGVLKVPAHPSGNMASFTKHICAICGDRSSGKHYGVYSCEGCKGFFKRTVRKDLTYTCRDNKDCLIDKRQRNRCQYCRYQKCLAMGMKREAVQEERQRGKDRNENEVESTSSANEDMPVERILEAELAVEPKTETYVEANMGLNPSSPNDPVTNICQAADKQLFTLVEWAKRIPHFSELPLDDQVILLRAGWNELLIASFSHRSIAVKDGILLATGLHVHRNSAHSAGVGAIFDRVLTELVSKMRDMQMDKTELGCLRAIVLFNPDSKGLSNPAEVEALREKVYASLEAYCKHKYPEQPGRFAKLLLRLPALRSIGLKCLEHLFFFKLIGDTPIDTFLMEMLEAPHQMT

Cc1cc(Cc2ccc(N)c(C)c2)ccc1N
active: [2] 34.9 µM | [3] 4.69 µM | [4] 1.37 µM | [5] 0.458 µM | [6] 22.9 µM | [7] 13.2 µM | [8] 18.9 µM
not listed: [16] | [17] | [18] | [19]
inactive: all other assays above

C=CCCCCCCCCCCCC
inactive: [1] | [16] | [17] | [9] | [10] | [11] | [12] | [13] | [14] | [15]

CC(=O)OCC(COC(C)=O)OC(C)=O
inactive: [1] | [16] | [17] | [9] | [10] | [11] | [12] | [13] | [14] | [15]

CCCCCCC(C=O)=Cc1ccccc1
inactive: [1] | [16] | [17] | [9] | [10] | [12] | [13] | [14] | [15]

O=C1O[C@H]([C@H](O)CO)C(O)=C1O
inactive: [1] | [16] | [17] | [9] | [10] | [11] | [12] | [13] | [14] | [15]

CC(N)=O
inactive: [1] | [16] | [17] | [9] | [10] | [12] | [13] | [14] | [15]

CCCC[C@H]1CN(CC2CCOCC2)C(=O)OC12CCN(C1(C)CCN(C(=O)c3c(C)ncnc3C)CC1)CC2
inactive: [1] | [16] | [17] | [9] | [10] | [11] | [12] | [13] | [14] | [15]

CN(C)C(=O)NC1(c2ccccc2)CCN(CC[C@@]2(c3ccc(F)c(F)c3)CN(C(=O)c3ccccc3)CCO2)CC1
inactive: [1] | [16] | [17] | [9] | [11] | [12] | [13] | [14]
active: [10] 29.5 µM | [15] 57 µM

CCCCC(CC)CO (centres undefined)
active: [11] 59.8 µM
inactive: [1] | [16] | [17] | [9] | [10] | [12] | [13] | [14] | [15]

COC(=O)CCCC(=O)OC
inactive: [1] | [9] | [10] | [11] | [12] | [13] | [14] | [15]

CC(=O)[C@@]1(O)CC[C@H]2[C@@H]3CCC4=CC(=O)CC[C@]4(C)[C@H]3CC[C@@]21C
active: [2] 8.94 µM | [3] 14.2 µM | [4] 41.2 µM | [6] 1.12 µM | [7] 14.9 µM | [8] 42.6 µM | [10] 50 µM
not listed: [16] | [17] | [18] | [19]
inactive: all other assays above

Oc1ccc(O)cc1
active: [1] 44 µM | [7] 2.16 µM | [8] 3.17 µM
inactive: all other assays above

C/C=C/C=C/C(=O)O
inactive: [1] | [16] | [17] | [10] | [11] | [12] | [13] | [14] | [15]
